ALOX12 inh: Primary qHTS assay for inhibitors of human arachidonate 12S-lipoxygenase (ALOX12): Round 2 | purified 12hLO, xylenol orange hydroperoxide absorbance | Potency, µM (doses to about 108 µM), for inactives: at the highest dose activity change, negative = inhibition, actives largely listed as inhibitors | hit rate 1.1% among 580,000
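Purified human 12hLO (150 nM final) in 25 mM Hepes, 0.01% Triton X-100, pH 7.0 was preincubated 15 min at room temperature with compound. Then 40 uM arachidonic acid was added, 30 min. Hydroperoxide was read by Fe-XO absorbance ratio 573/405 nm.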
VDR inh: Inhibitors of the vitamin D receptor (VDR): qHTS; VDR-SRC2-3 peptide fluorescence polarization, 2 h; hit rate 0.93% among 400,000; Vitamin D3 receptor (Homo sapiens), P11473; Potency, µM, for the others: max response, negative = inhibition, hits mostly inhibitors
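Signal is fluorescence polarization, reporting how far test compounds block the interaction of VDR with the SRC2-3 coregulator peptide after a 2 h room-temperature incubation.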
GCN5L2 inh: qHTS Assay for Inhibitors of GCN5L2. GCN5L2 HAT assay, ThioGlo1 CoA-SH fluorescence. AID 504327, 2011. Potency, µM (doses to about 58.9 µM), without a hit: at the top dose activity change, negative = inhibition, actives largely listed as inhibitors. Histone acetyltransferase KAT2A (Homo sapiens), Q92830. hit rate 0.21% among 390,000
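Fluorescence readout, Ex340nm/Em540nm: ThioGlo1 (50uM final) reacts with free CoA thiol released as 20nM GCN5L2 acetylates H3(1-25) peptide (75uM) using acetyl-CoA (70uM). Compound and enzyme sat 15 min beforehand; 20 min room-temperature reaction.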
PLK1 PBD inh: qHTS for Inhibitors of PLK1-PDB (polo-like kinase 1 - polo-box domain): Primary Screen; AID 720504, 2013; hit rate 2.8% among 360,000; Serine/threonine-protein kinase PLK1 (Homo sapiens), P53350; Potency, µM, inactives show max response, negative = inhibition, usual class: inhibitors; Plk1 PBD binding of FITC phosphopeptide, fluorescence polarization; further: series mostly up to about 57 µM; nearly all actives have a fitted effect of over 65% in size
Target sequence (P53350 whole entry, looked up, the tested form may be a part): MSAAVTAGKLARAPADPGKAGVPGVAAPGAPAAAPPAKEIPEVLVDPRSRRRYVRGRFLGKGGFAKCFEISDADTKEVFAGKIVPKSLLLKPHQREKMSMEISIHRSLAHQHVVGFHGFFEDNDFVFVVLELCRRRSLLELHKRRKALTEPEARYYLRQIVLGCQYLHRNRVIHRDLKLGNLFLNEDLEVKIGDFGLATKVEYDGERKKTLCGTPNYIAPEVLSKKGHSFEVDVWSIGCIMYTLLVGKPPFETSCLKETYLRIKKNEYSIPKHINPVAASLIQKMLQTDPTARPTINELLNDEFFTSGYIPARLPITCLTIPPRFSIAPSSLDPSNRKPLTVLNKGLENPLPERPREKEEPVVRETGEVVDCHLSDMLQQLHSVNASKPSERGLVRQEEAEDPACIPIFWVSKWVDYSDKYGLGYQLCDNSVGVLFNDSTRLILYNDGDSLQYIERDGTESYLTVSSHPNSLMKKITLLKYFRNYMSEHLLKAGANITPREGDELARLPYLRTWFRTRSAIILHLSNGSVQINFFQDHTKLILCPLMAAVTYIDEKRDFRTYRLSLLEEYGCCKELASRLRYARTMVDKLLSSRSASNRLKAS
* = called active by the depositor; ? = inconclusive; nt = not tested or not shown; ! = repeats disagree; [ ] = remark or other dose. Rows were chosen to be rich in hits. Some 3% of all compounds tested hit in one or more screens of this group. The call rests on the fitted dose curve; in most records, active means well fitted curve in the direction sought with a large enough effect; inconclusive means small, poorly fitted or top-dose-only effect, or another doubt; inactive means no such curve, though single readings can be large; an effect the other way counts as inactive or inconclusive. On the % scale 0 is the no-effect control and ±100 the full control effect; potency means the concentration at half of the fitted maximal effect.

SMILES	ALOX12 inh	VDR inh	GCN5L2 inh	PLK1 PBD inh
CNC[C@H](O)c1ccc(O)c(O)c1	1.4µM*!	32µM*!	5%	-4%
COC(=O)[C@@H]1Cc2c([nH]c3ccccc23)[C@H]2C[C@@H](NCCN(C)C)C[C@@H](c3ccc(F)cc3)N21	7%	nt	nt	nt
OCc1ccccc1N=c1ssnc1Cl	nt	nt	-27%	nt
Cc1ccccc1OCC(=O)OCC(=O)Nc1ccc(Cl)cn1	28%	0%	-8%	-12%
O=C(NC(NC(=S)Nc1ccc(Cl)c(Cl)c1)C(Cl)(Cl)Cl)c1ccco1 (stereo not drawn)	2.8µM*	9%	?	-26%
O=C(CSC1CC(=O)N(CCc2ccccc2)C1=O)Nc1cccc(Cl)c1 (stereo not drawn)	-25%	79µM*	-4%	?
N#C/C(C(=O)Nc1ccc(Cl)cc1)=C(/S)Nc1ccccc1	1.8µM*	?	7.9µM*	3.4µM*
O=C(CCCOc1ccc(Cl)cc1Cl)N/N=C/c1ccc(Cl)cc1	-17%	?	-5%	15µM*
O=C(Cn1c(-c2ccccc2)c[n+]2ccsc12)c1ccc([N+](=O)[O-])cc1	-14%	-26%	-10%	30µM*
COC(=O)c1ccc(N/C=C/C(=O)c2ccc(Cl)c(Cl)c2)cc1	16%	nt	nt	nt
O=C(c1ccc(C(F)(F)F)cc1)N1CCC(c2nn(-c3ccc(F)cc3)c(=O)[nH]2)CC1	22µM*	nt	nt	nt
Cc1cc(=S)n2cn[nH]c2n1	0.45µM*	nt	nt	nt
CN1CCN(Cc2c(O)ccc3cc(-c4ccccc4)c(=O)oc23)CC1	-19%	12%	?	nt
COc1ccc(OC)c(N2C(=O)[C@@H]3C(c4ccccc4Cl)=NO[C@@H]3C2=O)c1	?	-2%	-27%	19µM*
S=C(NCCSc1ccc(Cl)cc1)NC1CCCC1	28µM*	nt	nt	nt
S=c1nc(-c2ccc(Cl)cc2)[nH][nH]1	?	-29%	-7%	38µM*
COc1cccc(-c2ncc3c(n2)OCCN(c2ccccc2)C3=O)c1	7%[176 µM]	nt	nt	nt
COc1ccc(CN2CCOC[C@H]2c2ncc(-c3ccc(OC)cc3)[nH]2)cc1	1%[176 µM]	nt	nt	nt
CC1CC(=O)Nc2cc(S(=O)(=O)NCc3ccccn3)ccc2S1 (stereo not drawn)	0%	nt	nt	nt
COc1cc(C)c(C(=O)Oc2cc(C)c(C(=O)O)c(O)c2C)c(O)c1C(=O)O	-1%	-9%	-12%	-5%
O=C(CN1C(=O)NC(c2ccc(Cl)cc2)C2=C1COC2=O)Nc1ccc(Br)cc1F (stereo not drawn)	4.5µM*	nt	nt	nt
CCCCCNC(=O)C(c1ccc(C(F)(F)F)cc1)n1c(=O)c(-c2ccco2)nc2ccccc21 (stereo not drawn)	45µM*	nt	nt	-9%
Cc1cc(C)c2c(=O)n(CC(=O)Nc3cccc(F)c3)sc2n1	?	14µM*	?	1.9µM*
CC(C)n1cc(-c2cc(C(=O)N3CCC(C)(C)C3)c3ccc(F)cc3n2)cn1	2%	nt	nt	nt
COC(=O)c1nnn(CC(=O)Nc2ccc(C)cc2Cl)c1C(=O)OC	4%	nt	nt	nt
SMILES	ALOX12 inh	VDR inh	GCN5L2 inh	PLK1 PBD inh
S=C(NCCSc1ccc(Cl)cc1)Nc1cccc(Cl)c1	35µM*	nt	nt	nt
Cc1nn2c(c1-c1ccccc1OCc1ccccc1)N(Cc1cccc(O)c1)CCC2	3%[176 µM]	nt	nt	nt
CC(=O)N(Cc1ccccc1)Cc1cc2ccccc2[nH]c1=O	1%	nt	nt	nt
Cc1ccc(NC(=S)NCc2ccccc2)cc1C	?	-22%	nt	-3%
O=C(CCc1ccccc1)NC(NC(=S)Nc1ccc(Cl)cc1)C(Cl)(Cl)Cl (stereo not drawn)	-30%	0%	2%	30µM*
NC(=O)C1CCN(Cc2nc3cc(Cl)ccc3c(=O)[nH]2)CC1	13µM*	-3%	-4%	-2%
O=C(Nc1ccccc1Cl)c1ccccc1-c1ccccc1	7%	nt	nt	nt
C=CCOc1ccc(/C=C(\C#N)C(=O)Nc2ccccn2)cc1OC	10µM*	-4%	-5%	-4%
Cc1noc(C)c1-c1ccc2ncnc(N3CCOCC3)c2c1	?	50µM*	?	nt
O=C(O)COc1cccc2c1CCC=C2CCO/N=C(\c1ccccc1)c1cccnc1	nt	50µM*	0%	nt
CCOC(=O)c1cn(C)nc1S(=O)(=O)N1CCOCC1	11µM*	nt	nt	nt
CC(=O)N/N=C/c1cc(C(C)(C)C)cc(/C=N/NC(C)=O)c1O	-13%	10%	0%	21µM*
O=C(CCNC(=O)Cn1cnc2ccccc2c1=O)NCC1CCCO1 (stereo not drawn)	-1%	-15%	4%	-12%
CC(C)(C)c1ccc(-c2cc(C[C@H]3CNCC[C@H]3CC(=O)NCc3cccnc3)no2)cc1	28µM*	nt	nt	nt
COc1ccc2sc(NC(=O)c3ccco3)nc2c1	8.9µM*	2%	1%	-11%
COc1ccccc1N1CCN(Cc2ccc(O)c3ncccc23)CC1	?	24%	-9%	-4%
CN(/C=C1/C(=O)CNC1=O)CCO	-14%	?	-10%	17µM*
S=c1[nH]nc(COc2ccccc2)n1/N=C/C(Cl)=C/c1ccccc1	?	?	-16%	24µM*
COc1ccccc1C(=O)NCc1ccc(-c2nc3ncccc3o2)cc1	-27%	nt	nt	nt
CCc1ccc2[nH]c(CSCC(=O)Nc3ccc(OC)c(Cl)c3)cc(=O)c2c1	-4%	nt	nt	nt
CN(Cc1cccc(C(F)(F)F)c1)C(=O)c1ccc(F)cc1	32%[176 µM]	nt	nt	nt
O=C1OCCN1C(=O)[C@H]1[C@H](c2ccccc2)C(c2cccc(Cl)c2)=NN1c1ccc(Br)cc1	-10%	-15%	22µM*	-5%
CC(=O)c1cccc(N=Nc2c(-c3ccccc3)[nH]n(-c3ccccc3)c2=O)c1	3%	-7%	-5%	24µM*
Cn1c(Cl)c(C=O)c2cc(C=O)ccc21	27%	nt	nt	nt
NS(=O)(=O)c1cccc(NC(=S)NC(=O)c2cccc([N+](=O)[O-])c2)c1	?	-17%	0%	?
SMILES	ALOX12 inh	VDR inh	GCN5L2 inh	PLK1 PBD inh
O=S(=O)(NCCc1coc(-c2ccccc2)n1)c1ccc2ccccc2c1	-24%	nt	nt	nt
COc1ccc(C(=O)N2CCC3(CC2)CC(O)CCO3)c(OC)c1 (stereo not drawn)	-15%	nt	nt	nt
O=C(Cn1nc2ccccc2n1)N/N=C/c1cc([N+](=O)[O-])ccc1O	?	-22%	-15%	7.5µM*
O=C1C2C(C(=O)N1CCc1ccccc1)C1C=CC2C12CC2 (stereo not drawn)	4%	8%	-5%	0%
CCCCNC1C(CC)C(CCC)C(C#N)(C#N)C1(C#N)C#N (stereo not drawn)	nt	45µM*	1%	-4%
O=C(c1cc2cc(Cl)ccc2[nH]1)N1CCN(c2ccccc2F)CC1	0%	5%	0%	2%

Screening data from PubChem.
